Measured values published in the supplement of paper PMC6555819.

Columns and labels:
Experiment in all cases: PBM binding z-score (relative to random genomic background probes); higher = stronger binding; sequences stand for … in GC…GCGATTGACAGCGTAGAATGAAGG
[1] = system: FXR:RXRa (NR concentration 270 nM, RXRa partner concentration 90 nM)
Summary of the method: (§1)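 Regression normalization was applied to scanned fluorescence from custom Agilent 4×180K protein-binding microarrays. Before scanning, arrays were incubated 1 h with ligand-free nuclear receptor dimers, and binding was detected with antibodies against each partner (one per run). Binding z-scores use the random background probes as reference.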

[2] = system: LXRa:RXRa (NR concentration 270 nM, RXRa partner concentration 90 nM)
Summary of the method: as §1

[3] = system: LXRa homodimer (NR concentration 270 nM)
Summary of the method: as §1

[4] = system: LXRb:RXRa (NR concentration 270 nM, RXRa partner concentration 90 nM)
Summary of the method: as §1

[5] = system: LXRb homodimer (NR concentration 270 nM)
Summary of the method: as §1

[6] = system: PPARa:RXRa (NR concentration 270 nM, RXRa partner concentration 90 nM)
Summary of the method: as §1

[7] = system: PPARg:RXRa (NR concentration 180 nM, RXRa partner concentration 90 nM)
Summary of the method: as §1

[8] = system: PPARg:RXRa 270nM:90nM, anti-RXR (NR concentration 270 nM, RXRa partner concentration 90 nM)
Summary of the method: as §1

[9] = system: PPARg:RXRa 30nM:10nM, anti-RXR (NR concentration 30 nM, RXRa partner concentration 10 nM)
Summary of the method: as §1

[10] = system: PPARg:RXRa 90nM:30nM, anti-RXR (NR concentration 90 nM, RXRa partner concentration 30 nM)
Summary of the method: as §1

| Sequence | PBM binding z-score [1] | PBM binding z-score [2] | PBM binding z-score [3] | PBM binding z-score [4] | PBM binding z-score [5] | PBM binding z-score [6] | PBM binding z-score [7] | PBM binding z-score [8] | PBM binding z-score [9] | PBM binding z-score [10] |
| --- | --- | --- | --- | --- | --- | --- | --- | --- | --- | --- |
| ACTATTAGTTGAGATGAGGGCAACCGATAGGTTG | 1.23 | 0.291 | 0.338 | 0.212 | 0.0544 | 0.427 | 0.607 | 0.07 | 0.15 | 0.083 |
| CAAACTAGGTCAATGGTCAAAGTCGAGCCAACCA | 3.39 | 2.76 | 0.566 | 2.15 | 0.29 | 5.6 | 9.78 | 8.03 | 7.9 | 8.7 |
| CCTTACGGGTCAAGGTTAAAGCACGGGTGGTACG | 5.62 | 3.83 | 0.272 | 3.14 | 0.0143 | 5.08 | 5.05 | 5.34 | 2.38 | 4.5 |
| ACAGACGGGTGAGTGAAGGTAACTCAGCTGGACG | 0.431 | -0.164 | -0.31 | -0.488 | -0.833 | 0.0344 | 0.424 | -0.249 | -0.296 | -0.268 |
| CATGCTAGGTCAATGGTCAGCTAAAGCAGCTCGC | 3.18 | 2.65 | 0.2 | 1.38 | 0.174 | 3.04 | 4.43 | 4.63 | 2.27 | 4.38 |
| CCGAGTAGGTTATGGGGCTTTCAGGCAACGGTGA | 0.104 | 0.374 | -0.409 | 0.503 | -0.205 | 1.34 | 1.69 | 2.5 | 0.331 | 1.54 |
| CCTAGCAGGTCAATCTGGGTCACTCAAGGCTTGA | 5.49 | 6.27 | 1.3 | 4.34 | 0.627 | 4.97 | 4.83 | 5.3 | 2.13 | 4.43 |
| CCTCGGACGACAGAAGGTCAGAGCTGTCCGCTTT | 1.1 | 1.53 | 0.0414 | 1.18 | -0.358 | 1.83 | -0.153 | -0.0801 | -1.06 | -0.472 |
| CCGAGCAGGTTATGGGGCATTCAGGCAACGGTGA | 0.101 | 0.177 | -0.511 | 0.325 | -0.148 | 1.45 | 0.617 | 1.24 | -0.414 | 0.762 |
| CAAACTAGGTCACAGAGGTCAAAGACCGTGCGTA | 7.36 | 6.53 | 6.56 | 5.93 | 1.73 | 6.52 | 10.5 | 8.43 | 6.84 | 8.38 |
| CGTCCAAGGTCAAGGTCAGTGGAAGAGACTCGAA | 7.57 | 5.46 | 1.22 | 4.68 | 0.505 | 5.89 | 6.29 | 6.3 | 2.6 | 5.24 |
| GCTGCTAGGTCAACTGTTGGTCAGCTAAAGCTCG | 3.97 | 2.97 | 0.182 | 2.03 | 0.134 | 3.61 | 2.63 | 3.07 | 0.511 | 2.23 |
| GCGACTGGGGCATGAGCAGGTTACCATAACTTAA | -0.261 | -0.325 | -0.638 | 0.484 | -1.12 | 1.1 | 1.08 | 1.11 | -0.134 | 0.437 |
| TCATATATGTAAACAGGTGAAAGTCCGTAAGTTA | 0.999 | 1.09 | 0.211 | 1.51 | 0.115 | 1.84 | 1.67 | 2.97 | 3.81 | 3.19 |
| TTACCAAGGAGAAGGTCGTTGATCCCTCTGTAGA | 1.21 | 1.19 | -0.0479 | 0.995 | -0.829 | 1.18 | 0.529 | 2.23 | 1.24 | 1.77 |
| GCATATAGGTAATACAAGATGAAAGTCCGATTGT | 0.0179 | -0.186 | -0.106 | -0.218 | -0.326 | 0.682 | 1.32 | 0.766 | 0.378 | 0.376 |
| CAAACTAGGTCAAACGTCAAAGTCGAGCCAACCA | 5.56 | 4.17 | 1.04 | 3.16 | 1.12 | 6.14 | 10.8 | 9.01 | 8.48 | 9.75 |
| CATGCTAGGTCATGGTCAGCTAATCTACAGTATG | 3.66 | 3.18 | 0.549 | 1.79 | -0.0133 | 3.24 | 2.36 | 2.83 | 1 | 2.3 |
| CCTAGTTGGTCAAGGGCACACACGCTATAGGTAC | 0.355 | 0.541 | 0.134 | 0.385 | -0.148 | 0.682 | 1.51 | 1.57 | 0.541 | 1.26 |
| ACTAGTTGGTCGGCTGAGGTCACACACAATTCGG | 3.37 | 2.69 | 1.73 | 2.93 | 0.679 | 3.59 | 1.43 | 2.08 | 0.45 | 1.51 |
| ATCTCTAGGTAAGACTCAGTTCAGTGAGGAACGC | 0.151 | 0.565 | 0.658 | -0.0789 | 0.649 | 0.134 | 0.166 | 0.25 | 0.0695 | 0.181 |
| TCTAGCAGGCCAGAGGGTCACTTAAGAGGTACGG | 1.18 | 0.809 | -0.547 | 1.05 | -1.09 | 2.4 | 1.58 | 2.96 | 2.13 | 2.57 |
| CCTTACGGCTCACTGACAGGTTATAGCATTTGGA | 0.367 | 0.347 | 0.304 | 0.294 | -0.0562 | 0.311 | 0.426 | -0.0307 | 0.448 | 0.0518 |
